# Only some compounds are listed: those with a hit (about 2.9% of all), similar ones and a draw of the others.
# FAS-TE inh: FAS thioesterase domain inhibitors, primary screen, biochemical, fluorescence intensity, uHTS; AID 602261, 2012; inhibition, % at 15 µM; 360,000 tested, 0.67% active; recombinant FAS-TE, OMFH fluorogenic substrate, fluorescence endpoint;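 active = compounds whose normalised, plate-corrected inhibition of enzyme fluorescence in the single-dose primary screen is 50% or more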;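 also: 0% = DMSO with enzyme and 100% = substrate without enzyme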
# proKLK7 act: proKLK7 zymogen activators, primary screen, biochemical, fluorescence intensity | Kallikrein-7 (Homo sapiens), P49862 | purified proKLK7, EDANS-DABCYL substrate fluorescence; 100% is mature enzyme control, 0% vehicle | activation, % at 7 µM | 370,000 tested, 0.9% active;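 active = activation above the mean of all tested compounds plus 3 SD, computed per campaign excluding outliers beyond control limits, cut at about 13% in these data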
# Target sequence (P49862 whole entry, looked up): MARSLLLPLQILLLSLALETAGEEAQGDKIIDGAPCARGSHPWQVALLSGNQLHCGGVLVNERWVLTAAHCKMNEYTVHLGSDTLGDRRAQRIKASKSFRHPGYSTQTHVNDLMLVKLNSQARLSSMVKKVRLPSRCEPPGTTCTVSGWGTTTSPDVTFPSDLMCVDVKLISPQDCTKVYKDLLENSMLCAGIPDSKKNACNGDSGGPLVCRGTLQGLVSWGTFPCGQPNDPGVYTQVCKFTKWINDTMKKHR
# SMARCA2 act: SMARCA2 (BRM) function activators, primary screen, cell-based, luminescence, high throughput. MG213 cells, MMTV-luciferase reporter, dexamethasone, overnight. activation, % at 9.1 µM. 370,000 tested, 1% active. AID 652017, 2013; in the data active = activation above about 7.8%;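 also: 0% = vehicle wells and 100% = reference activator wells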
# FXN GAA850 act: FXN promoter activators, primary screen, cell-based, luciferase luminescence, HEK293 lucGAA850 | activation, % at 6 µM | AID 540364, 2011 | HEK293 lucGAA850 FXN promoter luciferase reporter, 24 h; percent of 10 µM SAHA response | 360,000 tested, 0.56% active;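 active = activation above the average of all compounds screened plus 3 SD, cutoff fixed separately per campaign, cut at about 7.5% in these data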;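 also: 0% = DMSO wells and 100% = 10 µM SAHA wells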
# SMARCA2 conf: SMARCA2 (BRM) function activators, confirmation, cell-based, luminescence, triplicate | shares compounds with SMARCA2 act | MG213 cells, MMTV-luciferase with dexamethasone, overnight; MG213 cells expressing E1A, Rb sequestered; DMSO wells 0%, reference activator 100% | activation, % at 9.1 µM | 3,500 tested, 30% active | AID 652260, 2013;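 active = activation above its plate's cutoff, the mean activation of tested wells plus 3 SD, cut at about 7.9% in these data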
# GAL4-VP16 Luc: GAL4-VP16 luciferase reporter activation, counter-screen for SMARCA2 (BRM) activator project, cell-based, pG5luc, luminescence, high throughput; shares compounds with SMARCA2 act; HEK293 GAL4-VP16 pG5luc reporter; scaled: DMSO wells 0%, SAHA wells 100%; activation, % at 9.1 µM; 3,500 tested, 41% active; AID 686939, 2013;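 active = activation above the solvent-only control well mean plus 3 SD, averaged across control plates, cut at about 5.2% in these data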
# * hit, by the source's call; · = not tested or not shown.
SMILES,FAS-TE inh,proKLK7 act,SMARCA2 act,FXN GAA850 act,SMARCA2 conf,GAL4-VP16 Luc
CCc1ccc(NCc2nc3ccccc3c(=O)[nH]2)cc1,3,0,8.3*,5,11*,14*
Cc1noc(NS(=O)(=O)c2ccc(N/C=C\C(=O)c3ccc(F)cc3)cc2)c1C,-3,0,10*,4,5,1
COc1ccc(/C=C2\COc3ccccc3C2=O)c(OC)c1,6,0,8.9*,2,6,5.2*
Cc1ccc(/C=C/C2=NN(Cc3ccccc3Cl)C(=O)CC2)cc1,28,-2,1,-1,·,·
CC(=O)Nc1cc(N2C(=O)CCC2=O)ccc1Cl,-6,-1,-3,0,·,·
COC(=O)c1ccc(N=NN2CCCCC2)cc1,4,1,12*,4,4,11*
CC(C)C(=O)Nc1sc2c(c1C#N)CCCCC2,2,0,12*,2,2,2
CC(=O)Oc1ccc(-c2cc3ccccc3oc2=O)cc1,2,-4,1,2,·,·
O=c1cc(-c2ccc(O)c(O)c2)oc2ccc3ccccc3c12,18,0,8.2*,-1,-7,5.2*
O=C(N/C(=C\c1ccc([N+](=O)[O-])cc1)C(=O)N1CCOCC1)c1ccco1,0,0,-2,-1,·,·
O=C(c1cc(Cl)ccc1Cl)N1CCOCC1,-9,0,11*,-3,8.2*,1
CCCC(=O)Nc1cccc(Oc2ccc3c(c2)C(=O)NC3=O)c1,0,0,-1,-1,·,·
Cc1ccc(OCc2cc(C(=O)N3CCN(c4ccccc4)CC3)no2)cc1C,17,0,13*,5,6,6.4*
CC1CCC(NC(=O)c2cccn2C)CC1 (centres undefined),-5,0,8.8*,-1,11*,11*
NS(=O)(=O)c1cccc(NC(=O)CCCC2CCCCC2)c1,9,0,1,1,·,·
Cc1ccc(NC(=O)OCCN2CCN(S(=O)(=O)c3ccc(C)cc3)CCC2=O)cc1,3,1,-2,0,·,·
Cc1ccc2nc(-c3ccccc3)cn2c1,-8,0,-7,-13,·,·
CC1=[N+]([O-])C(C)(C)C(c2ccc(Br)cc2)=[N+]1[O-],-11,0,12*,3,1,0
COc1ccc(S(=O)(=O)Nc2cccc(SC)c2)cc1C(=O)N1CCOCC1,0,0,9.6*,1,0,0
COc1ccc(NC(=O)C2C(c3ccc4c(c3)OCO4)=Nc3ccccc3N2C(C)=O)cc1 (centres undefined),·,0,9.2*,·,8.0*,6.4*
Nc1c(-c2ccccc2)c(CN2CCOCC2)nn1-c1ccccc1,-10,1,12*,0,-2,1
COc1ccc(-c2cc(NC=O)c3ncc(-c4ccc(OC)c(OC)c4)n3c2)cc1OC,7,-1,13*,-4,15*,8.6*
COc1ccc(S(=O)(=O)NCc2cccnc2)cc1C(=O)N1CCCCC1,-3,0,9.8*,-3,-1,1
CCCn1c(N)c(C(=O)NS(=O)(=O)c2ccc(C)cc2)c(=O)n(C)c1=O,-6,0,-6,-1,·,·
Cc1cc(N2CCOCC2)nc2ccc(NC(=O)C3CCCCC3)cc12,-2,-1,0,2,·,·
SMILES,FAS-TE inh,proKLK7 act,SMARCA2 act,FXN GAA850 act,SMARCA2 conf,GAL4-VP16 Luc
O=C(NC1CCCC1)C1CCC(=O)N1C1CCCCC1 (centres undefined),-3,0,-1,0,·,·
O=C(NC(=S)Nc1cccnc1Cl)c1ccc(Cl)cc1,9,0,9.9*,3,3,8.9*
O=C(Nc1ccc2c(c1)OCCO2)N1CCOCC1,-7,0,9.7*,-2,0,3
Cc1ccccc1NC(=S)NCc1ccc2c(c1)OCO2,-6,0,1,1,·,·
Cc1nc(CN(C)C(=O)CC2C(=O)NCCN2Cc2ccc(-c3ccccc3)cc2)cs1 (centres undefined),-7,0,-3,2,·,·
Cc1cc(=O)[nH]c(SCc2nnnn2-c2ccc(Cl)cc2)n1,-9,0,1,-1,·,·
COC(=O)[C@]1(Cc2ccccc2)NC=C(C(=O)c2ccc(F)cc2)[C@@H]1c1ccccc1,·,1,0,·,·,·
COCCN(CC(=O)Nc1cccc(C)c1C)C(=O)c1cc2c(s1)CCC2,4,0,1,0,·,·
COc1cc(NC(=O)CSc2nccc(C)n2)c(C(=O)O)cc1OC,-3,0,-3,2,·,·
COc1ccc(NC(=O)COC(=O)c2ccc(Br)o2)cc1OC,-10,0,-5,0,·,·
COc1ccc(-c2cc(-c3nnc4sc(-c5cccs5)nn34)[nH]n2)cc1,·,0,8.5*,·,7,8.1*
COc1cc(-c2cc(C(=O)O)c3cc4ccccc4cc3n2)cc(OC)c1OC,-7,0,-3,0,·,·
CCc1ccc2c(c1)C1(NN=C(c3ccc(C)cc3)S1)C(=O)N2 (centres undefined),4,0,5,2,·,·
CC(=O)Nc1ccc(C(=O)OCC(=O)N2CCCC2)cc1,-3,0,-1,-1,·,·
CCc1c(O)nc(SCC(=O)NC(C)(C)C)n(-c2ccccc2)c1=O,-6,0,8.1*,0,-3,2
CC(=Nc1ccccc1)C1=C(O)CSC1=O,-2,0,8.6*,2,2,4
Nc1nc2c(C(=O)N3CCOCC3)nnn2c2ccccc12,-2,5,11*,4,6,9.1*
COc1cc(/C=N/NC(=O)c2cc(-c3c(C)nn(-c4ccccc4)c3C)n[nH]2)ccc1O,-5,-1,12*,1,16*,12*
O=C(CN1CCOCC1)Nc1ccc(S(=O)(=O)N2CCCCCC2)cc1,-7,0,-1,1,·,·
Cc1cc(NC(=O)c2ccc([N+](=O)[O-])o2)ccc1NC(=O)c1ccco1,-14,0,10*,5,18*,2
CCCn1c(-c2ccc[nH]c2=O)nc2ccccc21,-2,3,-3,1,·,·
CC(C)C1N=C2c3ccccc3N=C(SCC(=O)NCCc3ccc(S(N)(=O)=O)cc3)N2C1=O (centres undefined),-6,1,9.4*,-1,-2,-1
COc1ccc(CCn2c(SCCN3CCCCC3)nc3ccccc3c2=O)cc1OC,-9,1,13*,4,2,2
Cc1ccc(-c2nc(-c3ccncc3)no2)cc1,-2,0,4,4,·,·
